Measured values published in PubChem BioAssay (NCI).
This is part of a sample that, as a whole, favours compounds with a hit. Of some 83,000 tested, about 20% had one in any assay.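 In brief: 96-well plates, 48 h treatment, single concentration, percent growth endpoint.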 Calls of active or inactive are those of the source. The calls were made as follows: active = growth percent below 10; inactive = the rest.

Assays:
Assay in all cases: NCI-60 one-dose screen, 48 h (100 = growth as untreated, 0 = no growth, -100 = all killed)
[1] = system: NCI-H226 lung; conditions: 10 µM
[2] = system: HOP-62 NSCLC; conditions: 10 µM
[3] = system: NCI-H460 lung; conditions: 10 µM
[4] = system: A549/ATCC NSCLC; conditions: 10 µM
[5] = system: COLO 205 colon; conditions: 10 µM
[6] = system: DU-145 prostate; conditions: 10 µM
[7] = system: K-562 leukemia; conditions: 10 µM
[8] = system: SF-539 CNS; conditions: 10 µM
[9] = system: HCT-15 colon; conditions: 10 µM
[10] = system: HT29 colon; conditions: 10 µM
[11] = system: SNB-75 CNS; conditions: 10 µM
[12] = system: SNB-19 CNS; conditions: 10 µM
[13] = system: U251 CNS; conditions: 10 µM
[14] = system: PC-3 prostate; conditions: 10 µM
[15] = system: LOX IMVI melanoma; conditions: 10 µM
[16] = system: MOLT-4 leukemia; conditions: 10 µM
[17] = system: SR leukemia; conditions: 10 µM
[18] = system: RPMI-8226 leukemia; conditions: 10 µM
[19] = system: SK-OV-3 ovarian; conditions: 10 µM
[20] = system: MDA-MB-468 breast; conditions: 10 µM unless noted

Measured: growth

Cc1ccc(COc2ccc(NC(=O)Nc3ccc(Cl)c(C(F)(F)F)c3)cc2)cc1
active: [20] -14.4%
inactive: [1] 75.7% | [2] 97.9% | [3] 59.5% | [4] 64.7% | [5] 76.8% | [6] 81.5% | [7] 66.7% | [8] 78.7% | [9] 52.2% | [10] 80.6% | [11] 72.4% | [12] 75.8% | [13] 69.8% | [14] 38.4% | [15] 15.6% | [16] 73.5% | [17] 55% | [18] 39.5% | [19] 97.1%

CCCCCCNCc1cc(C(C)(C)C)cc(CNCCCCCC)c1O
active: [20] -89.8%

COc1cc(-c2nc3ccc(C)cc3[nH]2)ccc1OCc1nnc(-c2ccccc2Br)o1
inactive: [1] 65.3% | [2] 73.7% | [3] 72.8% | [4] 65.1% | [5] 72.8% | [6] 80.7% | [7] 55.8% | [8] 24.4% | [9] 36.4% | [10] 20% | [11] 112% | [12] 73.9% | [13] 57.7% | [14] 56.1% | [15] 71.8% | [16] 41.2% | [17] 59.1% | [18] 30.1% | [19] 75.1% | [20] 61.6%

COc1cc(C2CC(c3ccc(Oc4ccc(Cl)cc4)cc3)=NN2c2nc(-c3ccc(Cl)cc3)c(C#N)c(N3CCOCC3)n2)cc(OC)c1OC (stereo unspecified)
inactive: [1] 90.4% | [2] 98.9% | [3] 107% | [4] 97.9% | [5] 101% | [6] 106% | [7] 97.5% | [8] 95.7% | [9] 95.7% | [10] 106% | [11] 78.3% | [12] 102% | [13] 102% | [14] 92% | [15] 80.6% | [16] 105% | [17] 88.5% | [18] 104% | [19] 102% | [20] 107%

N=C(N)c1ccc(-c2ccc(-c3ccccc3)s2)s1
active: [20] -94.5%

Cc1ccc2c(c1)C(=O)/C(=C/c1ccc([N+](=O)[O-])cc1)S2
inactive: [1] 52.2% | [2] 92% | [3] 92.5% | [4] 99.6% | [5] 103% | [6] 104% | [7] 69.9% | [8] 96.6% | [9] 96.2% | [10] 79.1% | [11] 81.3% | [12] 92.4% | [13] 77.8% | [14] 94.5% | [15] 105% | [16] 107% | [17] 100% | [18] 65.2% | [19] 87.4% | [20] 84%

FC(F)(F)c1ccc(-c2cn3nc(-c4c[nH]c5ccc(Br)cc45)sc3n2)cc1
inactive: [20] 103%

CN1CCN(CCOc2cc(OC3CCOCC3)c3c(Nc4c(Cl)ccc5c4OCO5)ncnc3c2)CC1
inactive: [20] 25.8%

Fc1ccc(-c2csc(Nc3cccc(Nc4nc(-c5ccc(F)cc5)cs4)c3)n2)cc1
inactive: [1] 51.5% | [2] 72.7% | [3] 40.4% | [4] 62.8% | [5] 75.7% | [6] 67.7% | [7] 36% | [8] 70.9% | [9] 52.5% | [10] 62.3% | [11] 95.2% | [12] 70.2% | [13] 62.7% | [14] 35.2% | [15] 39.3% | [16] 46.4% | [17] 51.4% | [18] 49.5% | [19] 86.8% | [20] 38.6%

C#C[C@]1(O)CC[C@H]2[C@@H]3CC=C4c5sc(Nc6ccc(N(C)C)cc6)nc5CC[C@]4(C)[C@H]3CC[C@@]21C
active: [1] -43.2% | [3] 7.37% | [5] -28.6% | [6] -8.05% | [7] 4% | [8] -75.7% | [9] -37.5% | [10] -53.5% | [13] -75% | [14] 5.44% | [15] -80.3% | [16] -6.03% | [17] 9.05% | [18] -42% | [19] -39.5% | [20] -56.3%
inactive: [2] 10.7% | [4] 20.5% | [11] 33.8% | [12] 18.1%

Cc1c2oc3c(C)ccc(C(=O)OC(C)C4NC(=O)C(C(C)C)N(C)C(=O)CN(C)C(=O)C5CCCN5C(=O)C(C(C)C)NC4=O)c3nc-2c(C(=O)OC(C)C2NC(=O)C(C(C)C)N(C)C(=O)CN(C)C(=O)C3CCCN3C(=O)C(C(C)C)NC2=O)c(N)c1=O (stereo unspecified)
active: [20] -68.7%

O=C1S/C(=C\c2ccc([N+](=O)[O-])cc2)C(=O)N1CCN1CCCCC1
inactive: [1] 105% | [2] 112% | [3] 115% | [4] 110% | [5] 113% | [6] 119% | [7] 98.1% | [8] 112% | [9] 92.6% | [10] 121% | [11] 104% | [12] 98.6% | [13] 102% | [14] 94.3% | [15] 98.6% | [16] 101% | [17] 111% | [18] 106% | [19] 102% | [20] 99.5%

O=C(O)CCN1C(=O)/C(=C/C=C/c2ccc([N+](=O)[O-])o2)SC1=S
inactive: [4] 10.4% | [6] 26.3% | [7] 11.1% | [11] 24.2% | [19] 63.5%
active: [15] -100% | [16] -20.4% | [17] 0.111% | [18] -19.3% | [20] -77.8%

O=C(CC(=O)Nc1ccc(Oc2ncnc3scc(Nc4n[nH]c(=S)s4)c23)cc1)Nc1ccc(Br)cc1
inactive: [1] 94.4% | [2] 99.8% | [3] 107% | [4] 101% | [5] 107% | [6] 107% | [7] 76.4% | [8] 104% | [9] 100% | [10] 112% | [11] 95.6% | [12] 99.9% | [13] 103% | [14] 99.9% | [15] 66.2% | [16] 85.3% | [17] 87% | [18] 110% | [19] 98.4% | [20] 120%

CCCCCCCCCCCCCCCCCC(=O)Nc1ccc(O)cc1
inactive: [20] 103%

COc1ccc(Cn2cc(C#N)c(N)c2C(C)=O)c(OC)c1
inactive: [1] 102% | [2] 105% | [3] 108% | [4] 103% | [5] 125% | [6] 107% | [7] 103% | [8] 96.2% | [9] 102% | [10] 117% | [11] 111% | [12] 105% | [13] 105% | [14] 97.6% | [15] 99.6% | [16] 105% | [17] 106% | [18] 105% | [19] 99.8% | [20] 99.5%

O=C(c1ccccc1)c1ccc2nc(-c3ccccc3Br)[nH]c2c1
active: [1] -27.8% | [2] -46.6% | [3] -22.4% | [4] -57.9% | [5] -75.5% | [6] -76% | [7] -3.28% | [8] -96.1% | [9] -37.7% | [10] -71.3% | [11] -41.9% | [12] 4.77% | [13] -94.7% | [14] -19.4% | [15] -94.6% | [16] -15.3% | [17] -22.8% | [18] -17.9% | [20] -57.2%
inactive: [19] 24%

COc1ccc(C(=O)COc2ccc(NC(=O)Nc3ccccc3)cc2)cc1
inactive: [1] 87.6% | [2] 101% | [3] 76.6% | [4] 80.9% | [5] 107% | [6] 105% | [7] 94.6% | [8] 97% | [9] 80.3% | [10] 103% | [11] 87.9% | [12] 93.3% | [13] 86.5% | [14] 83.1% | [15] 58.9% | [16] 73.9% | [17] 80.6% | [18] 93.3% | [19] 105% | [20] 80.9%

O=C(CN1CCN(c2ncnc3c2cnn3-c2ccccc2)CC1)Nc1ccc(Br)cc1
inactive: [1] 62.5% | [2] 84.6% | [3] 57.7% | [4] 75.2% | [5] 70.6% | [6] 67.9% | [7] 42.8% | [8] 82.3% | [9] 45.2% | [10] 73.3% | [11] 80.9% | [12] 69.3% | [13] 76.2% | [14] 49.1% | [15] 81.8% | [16] 15% | [17] 40.3% | [18] 42.6% | [19] 76.7% | [20] 49.2%

Cn1cc(-c2cc3nc(-c4c[nH]c5ccccc45)cc(N)n3n2)c2cc(Cl)ccc21
active: [1] -30.4% | [2] -86.4% | [3] -58.2% | [4] -84.6% | [5] -89.9% | [6] -92.6% | [7] 0.698% | [8] -92.5% | [9] -84% | [10] -69.3% | [11] -65.9% | [12] -78.2% | [13] -91.8% | [14] -85.3% | [15] -91.6% | [16] -48.8% | [17] -8.96% | [18] -25.5% | [19] -94.7% | [20] -85.9%

Cc1ccc2sc3c(c2c1)Oc1nc[nH]c(=O)c1C3c1cccc(F)c1 (stereo unspecified)
inactive: [1] 80.6% | [2] 98.6% | [3] 102% | [4] 98.7% | [5] 105% | [6] 105% | [7] 81.7% | [8] 99.6% | [9] 92.6% | [10] 103% | [11] 84.2% | [12] 92.6% | [13] 97.1% | [14] 85.7% | [15] 107% | [16] 97% | [17] 96.3% | [18] 88.7% | [19] 93.5% | [20] 78%
